Hit rate of the full screen: of about 650,000 compounds, about 850 (0.13%) were called active. For the sample, actives were picked, then their nearest neighbours and some compounds at random. A number with no mark means an inactive call. Rule as the data show it: active = normalized activity above about 1.9%; inactive = the rest.
The molecules below were run against F-box/WD repeat-containing protein 7 (Homo sapiens) (UniProt Q969H0) (assay: FBW7 E3 ligase activators, primary screen, biochemical, AlphaScreen, human (AID 1259310;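 also: purified mutant Fbw7 with reduced substrate affinity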)). Details: AlphaScreen FBW7–phospho-cyclin E peptide binding, activator screen; at 26.1 µM; hits give high values.
Sequence of F-box/WD repeat-containing protein 7 (Homo sapiens) (Q969H0 whole entry, looked up): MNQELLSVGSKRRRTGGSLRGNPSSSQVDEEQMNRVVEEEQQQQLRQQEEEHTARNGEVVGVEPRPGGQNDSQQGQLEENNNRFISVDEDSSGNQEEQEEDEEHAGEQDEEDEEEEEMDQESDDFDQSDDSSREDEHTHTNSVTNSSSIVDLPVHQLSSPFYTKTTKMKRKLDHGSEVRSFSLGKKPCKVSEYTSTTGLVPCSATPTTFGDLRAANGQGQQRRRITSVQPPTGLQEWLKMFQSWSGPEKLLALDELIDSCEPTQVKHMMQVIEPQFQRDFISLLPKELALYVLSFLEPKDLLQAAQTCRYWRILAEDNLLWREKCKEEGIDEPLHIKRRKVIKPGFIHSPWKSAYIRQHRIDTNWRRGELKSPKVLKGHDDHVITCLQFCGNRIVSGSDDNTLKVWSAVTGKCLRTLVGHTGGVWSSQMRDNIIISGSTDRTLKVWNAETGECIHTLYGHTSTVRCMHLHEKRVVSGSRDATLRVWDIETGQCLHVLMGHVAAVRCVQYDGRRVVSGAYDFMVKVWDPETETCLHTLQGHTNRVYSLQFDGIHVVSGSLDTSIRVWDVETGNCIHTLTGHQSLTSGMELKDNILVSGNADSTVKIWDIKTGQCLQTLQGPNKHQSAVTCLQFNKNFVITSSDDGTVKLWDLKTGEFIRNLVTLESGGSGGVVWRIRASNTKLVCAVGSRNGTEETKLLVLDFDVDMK

Compared with `CCOc1ccc(Nc2nc(C)c([N+](=O)[O-])c(Nc3ccc(OC)cc3)n2)cc1`, `CC(=O)Nc1ccc(Nc2nc(Nc3ccncn3)nc3nc[nH]c23)cc1` is higher in normalized activity (activation): -0.11% for the first, 0.11% for the second.

Compared with `CC(C)CC(C(=O)NC1CCCC1)N(C(=O)c1snc(C(N)=O)c1N)C1CCCC1` (stereo not drawn), `CCn1c(N2CCC(C(=O)NC3CCCCC3)CC2)nc2ccccc21` is lower in normalized activity (activation): 0.18% for the first, 0.16% for the second.

Going from `Cc1ccc(C(=O)NC(C)C(c2cccs2)N2CCN(C)CC2)cc1` (stereo not drawn) to `C[C@@H](c1ccccc1)n1c(=O)[nH]c2ncc(-c3ccc(C(=O)N4CCN(C)CC4)cc3)nc21`, the normalized activity (activation) falls from -0.03% to -0.33%.

Compared with `CCCCOc1ccc(/C=C/c2nc3ccccc3c(=O)n2-c2ccc(C)c(C)c2)cc1`, `COc1ccc(C2=NN(c3ccccc3)C(c3ccc(F)cc3)C2)cc1` (stereo not drawn) is higher in normalized activity (activation): -0.23% for the first, 0.58% for the second.

Compared with `CC(=O)Nc1ccc(Nc2nc(Nc3ccncn3)nc3c2ncn3-c2ccsc2)cc1`, `CC(=O)Nc1ccc(Nc2nc(Nc3ccc(-n4ccnc4)cc3)nc3c2ncn3-c2ccsc2)cc1` is lower in normalized activity (activation): 0.77% for the first, -0.15% for the second.

Compared with `COc1ccccc1NC(=O)c1c(C)nc(SCC(=O)c2ccccc2)c(C#N)c1-c1ccc(C)o1`, `COC(=O)CSC1=C(C#N)C(c2ccccc2Cl)C(C(=O)Nc2ccccc2OC)=C(C)N1` (stereo not drawn) is lower in normalized activity (activation): -0.03% for the first, -0.06% for the second.

First: Cc1c(NC(=O)c2ccc(Br)cc2)cccc1-c1nc2ccccc2o1
Second: COc1ccc(Cl)cc1C(=O)Nc1cccc(-c2nc3cc(Cl)ccc3o2)c1C
The normalized activity (activation) of the first is lower: 0.17% for the first, 0.2% for the second.

Going from `O=C(CSc1n[nH]c(-c2cccs2)n1)NC(=O)NC12CC3CC(CC(C3)C1)C2` to `CCc1nn(CC(=O)NCc2cccs2)c(=O)c2cc3ccsc3n12`, the normalized activity (activation) falls from -0.03% to -0.13%.

Compared with `Cc1sc2ncn3c(SCC(=O)N4CCc5ccccc54)nnc3c2c1C`, `Cc1cc(C(=O)NCc2nnc3n2CCN(Cc2ccccc2)CC3)c(C)o1` is higher in normalized activity (activation): -0.09% for the first, -0.06% for the second.

Compared with `COC(=O)COc1ccc(S(=O)(=O)N2CCN(c3cc(Cl)ccc3C)CC2)cc1`, `CCN1C(=O)c2cccc3c(NC(=O)C4CCCN4S(=O)(=O)c4ccc(OC)cc4)ccc1c23` (stereo not drawn) is higher in normalized activity (activation): -0.32% for the first, -0.03% for the second.

Going from `O=C(CN(c1ccccc1)S(=O)(=O)c1ccccc1[N+](=O)[O-])Nc1ccc(F)cc1` to `NC(=O)CN(c1ccccc1)S(=O)(=O)c1ccccc1[N+](=O)[O-]`, the normalized activity (activation) falls from 0.71% to -0.14%.

Compared with `COCCCN1C(=O)C2C(C(=O)Nc3cccc(C)c3)C3C=CC2(O3)C1C(=O)NC1CCCC(C)C1C` (stereo not drawn), `COc1cccc(OC)c1C(=O)OCC(=O)NC1CCCCC1C` (stereo not drawn) is lower in normalized activity (activation): 0.2% for the first, -0.19% for the second.

First: C=CCn1c(=NC(=O)c2ccccc2[N+](=O)[O-])sc2cc(S(N)(=O)=O)ccc21
Second: Cc1cccc(NC(=O)c2ccccc2Nc2ccc(S(=O)(=O)C(F)(F)F)cc2[N+](=O)[O-])c1
The normalized activity (activation) of the first is lower: 0% for the first, 0.06% for the second.

Compared with `COc1ccccc1C1N(Cc2ccccc2)CCN1Cc1ccccc1`, `COc1ccc(C2(O)CC(C(F)(F)F)=NN2C(=O)CCc2ccccc2)cc1` (stereo not drawn) is higher in normalized activity (activation): 0.1% for the first, 0.67% for the second.

First: Cc1ccc(Oc2ccc(N(C)C(=O)Nc3ccc(Cl)cc3)cc2)nn1
Second: CC(=O)Nc1ccc(C(=O)NNC(=O)C(C)Oc2ccc(Cl)cc2Cl)cc1 (stereo not drawn)
The normalized activity (activation) of the first is higher: 0.86% for the first, -1.25% for the second.

Going from `COC(=O)c1c(OCc2ccncc2)cc(=O)n2c1CCN(CCCSC)CC2` to `O=C(CCCOc1ccc(Cl)cc1Cl)N1CCCC1`, the normalized activity (activation) rises from 0% to 0.05%.

Compared with `CC(C)OCCCNC(=O)Nc1cccc(Cl)c1`, `Cc1cccc(C)c1NC(=O)C(=O)NCCCO` is lower in normalized activity (activation): 0.02% for the first, 0.01% for the second.

First: C[C@@H](c1ccccc1)n1c(=O)[nH]c2ncc(-c3ccccc3)nc21
Second: O=C(CSc1ncc(-c2ccccc2)[nH]1)Nc1ccc(Br)cc1
The normalized activity (activation) of the first is higher: 0.05% for the first, -0.02% for the second.

Going from `CC(C)NCC(=O)N(c1ccccc1)N1CCOCC1` to `COCC(C)NC(=O)c1ccccc1I` (stereo not drawn), the normalized activity (activation) falls from 0.19% to 0.14%.

First: CCCCSc1nnc2c(n1)OC(c1ccc(N(C)C)cc1)Nc1ccccc1-2 (stereo not drawn)
Second: Fc1ccc(Nc2nc(NCC3CCCO3)c3ccccc3n2)cc1 (stereo not drawn)
The normalized activity (activation) of the first is higher: 0.3% for the first, -0.11% for the second.

Compared with `COc1ccc2c(c1)c(=O)c1ccccc1n2CC(=O)Nc1ccc(F)cc1`, `COc1ccc(OC)c(NS(=O)(=O)c2ccc(NC(=O)COc3ccccc3)cc2)c1` is lower in normalized activity (activation): 0% for the first, -0.06% for the second.

Compared with `N/C(=N\OCc1cc2c(cc1Cl)OCO2)c1nonc1N`, `Cc1cc(=O)oc2cc(OCC(=O)N/N=C/c3ccc4c(c3)OCO4)ccc12` is lower in normalized activity (activation): 0.4% for the first, -0.03% for the second.

Compared with `Nc1ccnc2cc(-c3ccccc3)nn12`, `Cc1ccccc1Nc1nc(-c2c(C)nc3ncccn23)cs1` is higher in normalized activity (activation): -0.02% for the first, 0.01% for the second.

Compared with `CSc1ncc(C(=O)Nc2ccc3c(c2)OCCO3)c(C)n1`, `C=CCOC(=O)C1=C(C)Nc2c(c(=O)n(C)c(=O)n2C)C1c1ccc2c(c1)OCO2` (stereo not drawn) is lower in normalized activity (activation): 0.15% for the first, 0.09% for the second.

First: Cc1ccc(-c2csc(/C(C#N)=C/c3ccccc3[N+](=O)[O-])n2)cc1
Second: Cc1ccc2[nH]cc(C(=O)c3ccccc3)c(=O)c2c1
The normalized activity (activation) of the first is lower: -0.09% for the first, 0.18% for the second.

Going from `Fc1ccc(C2CC(c3cccs3)=NN2c2nc(-c3ccccc3)cs2)cc1` (stereo not drawn) to `O=C(CSc1nnc(Nc2ccccc2)s1)c1ccc(F)cc1`, the normalized activity (activation) falls from -0.01% to -0.08%.

Compared with `c1cncc(-c2ncc(-c3ccncn3)c(-c3cccnc3)n2)c1`, `COc1ccccc1-c1cnc2c(NCc3cccs3)nccn12` is lower in normalized activity (activation): 0.02% for the first, -0.21% for the second.

First: COc1cccc(-c2nc(C3CCCN(C(=O)CC(C)CC(=O)O)C3)n3ccccc23)c1 (stereo not drawn)
Second: Cc1cccc(OCCC(=O)NNC(=O)Cc2cccn2C)c1
The normalized activity (activation) of the first is higher: 0.94% for the first, -0.11% for the second.

First: Cc1cccc2sc(NC(=O)c3ccc(S(=O)(=O)N4CC(C)CC(C)C4)cc3)nc12 (stereo not drawn)
Second: CCC(C)(C)C(=O)Nc1ccc(S(N)(=O)=O)cc1
The normalized activity (activation) of the first is higher: 0.22% for the first, -0.09% for the second.

Going from `C[N+](C)(C)CCNC(=O)c1c(O)c2c([nH]c1=O)CCCC2` to `CC[N+](C)(CC)CCNC(=O)c1c(O)c2ccccc2[nH]c1=O`, the normalized activity (activation) falls from 0.2% to 0.07%.

Compared with `CCOC(=O)c1cnc2cc(C(F)(F)F)ccc2c1Nc1ccccc1F`, `CCOc1ccc2c(=O)c(Oc3ccccc3)c(C(F)(F)F)oc2c1C` is higher in normalized activity (activation): -0.08% for the first, 0.9% for the second.

First: Cc1ccc2c(c1)N(CC(=O)NC1CC1)C(=O)CO2
Second: COc1ccc(C(=O)NCCC(=O)NC2CCCC2)cc1OC
The normalized activity (activation) of the first is lower: -0.26% for the first, 0.02% for the second.

Going from `CN(C)C(=O)CN(C)C(=O)c1c(C(F)(F)F)nc2ccccn12` to `C=CCN(C)C(=O)c1c(C(F)(F)F)nc2c(OC)cccn12`, the normalized activity (activation) falls from 0.23% to 0.11%.

First: CN1CCN(c2nc3c(c(=O)n(C)c(=O)n3C)n2CC(=O)c2ccc(Br)cc2)CC1
Second: O=C(CSC1=NS(=O)(=O)c2ccccc21)Nc1ccc(Br)cc1
The normalized activity (activation) of the first is higher: 0.05% for the first, -0.05% for the second.

Compared with `COC(=O)c1ccc2c(c1)N(Cc1c(C)noc1C)C(=O)C(F)(F)O2`, `CC(=O)N(Cc1cc2cc(C)cc(C)c2[nH]c1=O)CC1CCCO1` (stereo not drawn) is higher in normalized activity (activation): 0.09% for the first, 0.12% for the second.

First: Cc1cc(C)nc(/N=C(\N)N2CCOCC2)n1
Second: COc1nc(N=C(N)N)nc2c(C)cccc12
The normalized activity (activation) of the first is higher: 0.35% for the first, -0.06% for the second.

Going from `Cc1ccccc1CNC(=O)c1ccccc1I` to `O=C(CC(=O)c1ccccc1O)c1ccccc1`, the normalized activity (activation) falls from 0.92% to 0.25%.

`COc1ccccc1NS(=O)(=O)c1cccc(NC(=O)c2cc(=O)[nH]c(=O)[nH]2)c1` and `COc1ccc(CC(=O)NNC(=O)c2ccccc2Cl)cc1` are the same in normalized activity (activation): -0.11% for the first, -0.11% for the second.

First: CCN(CC)C(=O)Cn1ncn2c(cc3ccsc32)c1=O
Second: CSCCNC(=O)CCc1nnc(C2(c3ccc(Cl)cc3)CCC2)o1
The normalized activity (activation) of the first is lower: -0.03% for the first, 0.03% for the second.

Compared with `O=C1C(=O)N(c2nc3ccccc3s2)C(c2ccc(O)cc2)/C1=C(\O)c1ccc(Cl)cc1` (stereo not drawn), `CN(C)CCNC(=O)c1ccc(-c2cnc3c(NCc4ccc(F)cc4)nccn23)cc1` is higher in normalized activity (activation): -0.15% for the first, -0.01% for the second.

For `CC(=O)Nc1ccc(Nc2nc(Nc3cnccn3)nc3c2ncn3-c2ccccc2)cc1`, the normalized activity (activation) was 2.09% (active).
In the case of `O=C(CN(c1ccccc1)S(=O)(=O)c1ccccc1[N+](=O)[O-])N/N=C/c1ccco1`, the normalized activity (activation) is reported as 2.75% (active).
In the case of `N/C(=N\OC(=O)CCCOc1ccc(Cl)cc1Cl)c1nonc1N`, the normalized activity (activation) is reported as 4.98% (active).
For `COc1ccc(C2CC(c3cccs3)=NN2c2ccccc2)cc1` (stereo not drawn), the normalized activity (activation) was 8.78% (active).
With `CC[N+](C)(CC)CCNC(=O)c1c(O)c2c([nH]c1=O)CCCC2` the normalized activity (activation) was 2.05% (active).
With `C#CCN(C)C(=O)c1c(C(F)(F)F)nc2c(OC)cccn12` the normalized activity (activation) was 1.94% (active).
`CCC1(C)OC(=O)N(C)C1=O` (stereo not drawn) was tested, and the normalized activity (activation) was 2.13% (active).
For `CC1(C)N=C(SCC(=O)Nc2ccc(Br)cc2)C(c2ccccc2)=N1`, the normalized activity (activation) was 2.4% (active).
`Cc1cc(C)c2nc(N=C(N)N)nc(C)c2c1` was tested, and the normalized activity (activation) was 1.86% (active).
`CC(C)CNC(=O)c1ccccc1I` was tested, and the normalized activity (activation) was 1.93% (active).
In the case of `CN(C)c1ccccc1C(=O)c1ccccc1`, the normalized activity (activation) is reported as 2.06% (active).
In the case of `CCCc1nn(CC(=O)N(C)C)c(=O)c2cc3ccsc3n12`, the normalized activity (activation) is reported as 3.43% (active).
With `COc1cc(CNc2nccn3c(-c4ccc(F)cc4)cnc23)cc(OC)c1OC` the normalized activity (activation) was 1.85% (active).
